Experimental data reported in PubChem BioAssay (NCI).
Values joined by “and” are separate entries in the source; they are usually repeats but may differ in a detail not shown here. Equal entries are not always repeated. This is part of a sample that, as a whole, favours compounds with a hit. Of some 83,000 tested, about 20% had one in any assay.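 Note: values are percent growth. 100 is the growth of untreated cells, values between 100 and 0 indicate rising inhibition; between -100 and 0 indicates cell death.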 A number with no mark means an inactive call. Active and inactive are the calls of the source. Rule for the calls: active = growth percent below 10; inactive = the rest.

System: MDA-MB-468 breast
Experiment: NCI-60 one-dose screen, 48 h (100 = growth as untreated, 0 = no growth, -100 = all killed)
Conditions: 10 µM unless noted

Q: Which growth does the source give for `CCCC1C(C(=O)OCC)=C(N)Oc2cc(O)ccc21` (stereo not given) here?
A: 110%

Q: Which growth does the source give for `COc1cc2nc(Cl)nc(Nc3cccc(C4=Nc5c(N)nc(N)nc5NC(c5ccc(F)cc5)C4)c3)c2cc1OC` (stereo not given) here?
A: 45.8%

Q: `Nc1nonc1-c1nc2ccccc2n1Cc1ccc(F)cc1` was tested. Which growth did it give?
A: 23.6%

Q: `C/C(=C(/c1ccccc1)c1ccc(N2C(=O)c3cccc4c(NCc5ccccc5)ccc(c34)C2=O)cc1)c1ccccc1` was tested. Which growth did it give?
A: 116%

Q: Which growth does the source give for `C=C1[C@@H](O)C[C@H]2C(C)(C)C[C@H](Cl)C[C@]2(C)[C@H]1C[C@H](O)[C@H]1CC(=O)NC1=O` here?
A: -47.5% (active)

Q: For `O=C1c2ccc3c4c(ccc(c24)C(=O)N1CCCNCc1ccccc1F)C(=O)N(CCCNCc1ccccc1F)C3=O`, which growth is on record?
A: -95.1% (active)

Q: `N#Cc1c(-c2ccc(F)cc2)nc(N=Nc2c(O)[nH]c3ccccc23)nc1N1CCOCC1` was tested. Which growth did it give?
A: 59.1%

Q: With `NC(=O)CSc1nc(-c2ccc(F)cc2)cc(-c2ccco2)n1` as the compound, how does the growth read?
A: 71.7%

Q: `Cc1ccc2cc3c(NC(=O)c4cccnc4)nn(C)c3nc2c1` was tested. Which growth did it give?
A: 80.3%

Q: How did the growth turn out when `COc1cccc(-c2nc3occn3c2-c2ccnc(NCCCNS(=O)(=O)c3ccc(C(F)(F)F)cc3)n2)c1` was run?
A: 81.6%

Q: Which growth does the source give for `CCN(CC)CCNc1ccc(CO)c2sc3ccccc3c(=O)c12` here?
A: -41.4% (active)

Q: `CCOC(=O)c1c(N)c(C#N)cn1Cc1ccc(Cl)cc1Cl` was tested. Which growth did it give?
A: 45.2%

Q: For `Clc1ccc(NC(Nc2ccc(Cl)cc2)C(Cl)(Cl)Cl)cc1`, which growth is on record?
A: 98.4% and 108%

Q: Which growth does the source give for `Cc1c(-c2csc(-n3nc(C(F)(F)F)cc3C(F)(F)F)n2)no[n+]1[O-]` here?
A: 81.2%

Q: `COc1ccc(-c2cn(-c3cccc(C(=O)/C=C/c4cc(OC)c(OC)c(OC)c4)c3)c(=O)[nH]2)cc1OC` was tested. Which growth did it give?
A: 98.1%

Q: How did the growth turn out when `NC(=S)NN=C1CCCCC1` was run?
A: 26.4%

Q: With `CCN1CCN(C(=O)[C@]23CC[C@@H](C)[C@H](C)[C@@H]2C2=CC[C@@H]4[C@@]5(C)C/C(=C/c6ccncc6)C(=O)C(C)(C)[C@@H]5CC[C@@]4(C)[C@]2(C)CC3)CC1` as the compound, how does the growth read?
A: -1.64% (active)

Q: How did the growth turn out when `Cc1ccc(S(=O)(=O)c2nc(-c3ccccc3)oc2S(C)=O)cc1` (stereo not given) was run?
A: -59% (active)

Q: Which growth does the source give for `CCOC(=O)CC[C@H](NC(=O)c1ccc(NC)c2ccccc12)C(=O)OCC` here?
A: 95.1%

Q: With `c1ccc2cc(C[n+]3ccn(Cc4ccc5ccccc5n4)c3)ccc2c1` as the compound, how does the growth read?
A: -26.3% (active) and -3.7% (active)

Q: For `O=C1Nc2ccc(Cl)cc2/C1=N/N=C/c1c[nH]c2ccccc12`, which growth is on record?
A: 98.7%

Q: With `CCOC(=O)c1cc(N)nc2ccccc12` as the compound, how does the growth read?
A: 106%

Q: Which growth does the source give for `O=C(NC1=CC(=O)c2ccccc2C1=O)c1ccccc1` here?
A: -91% (active)

Q: How did the growth turn out when `O=C(O)c1cn(C2CC2)c2cc(N3CCN(C(=O)C[n+]4cccc5ccccc54)CC3)c(F)cc2c1=O` was run?
A: 71.4%

Q: `COc1cc(-c2nc3sccn3c2-c2ccnc(S(C)(=O)=O)n2)ccc1F` was tested. Which growth did it give?
A: 72.3%

Q: Which growth does the source give for `Nc1c(C(=O)c2ccccc2)sc2nc(-c3cccs3)cc(-c3cccs3)c12` here?
A: 30.8%

Q: For `C=C1C(=O)O[C@H]2[C@H]1CC/C(COC(=O)OCCCCCOC(=O)OC/C1=C/CC[C@@]3(C)O[C@H]3[C@H]3OC(=O)C(=C)[C@@H]3CC1)=C\CC[C@@]1(C)O[C@@H]21`, which growth is on record?
A: -38.5% (active)

Q: For `CCNc1nnc(COc2ccc(CNC(=O)CCCC/C=C/C(C)C)cc2OC)o1`, which growth is on record?
A: 104%

Q: How did the growth turn out when `COC(=O)c1ccc(NC(=S)N2CCc3ccc([N+](=O)[O-])cc3C2)cc1O` was run?
A: 94.2%

Q: With `O=C1/C(=C/c2ccc(Cl)cc2)CN(Cc2cn(CCCNc3ccnc4cc(Cl)ccc34)nn2)C/C1=C\c1ccc(Cl)cc1` as the compound, how does the growth read?
A: -69.8% (active)

Q: How did the growth turn out when `CCN(CC)c1ccc(NC(C(=O)c2ccccc2)c2ccccc2)cc1` (stereo not given) was run?
A: 1.41% (active)

Q: Which growth does the source give for `Cc1c(N)ccc(-c2ccc(N)c(C)c2S(=O)(=O)O)c1S(=O)(=O)O` here?
A: 115%

Q: `O=C1Nc2cc(Cl)ccc2/C1=C\c1ccc(OCc2ccc(Br)cc2F)cc1` was tested. Which growth did it give?
A: -37.8% (active)

Q: Which growth does the source give for `COC(=O)C1(C)COP(=O)(Nc2ccc(OC)cc2)OC1` (stereo not given) here?
A: 106%

Q: `CCN1CCN(C(=O)[C@@]2(C)CC[C@]3(C)CC[C@]4(C)C(=CC(=O)[C@@H]5[C@@]6(C)CC[C@H](OC7C[C@@H](O)[C@@H](O)C(C)O7)C(C)(C)[C@@H]6CC[C@]54C)[C@@H]3C2)CC1` (stereo not given in full) was tested. Which growth did it give?
A: 16.9%
